# Data from ChEMBL document CHEMBL1961873, “Compounds: GSK PKIS; Assays: Nanosyn kinase panel” (2012).
# Tests used:
# [1] = target: Ribosomal protein S6 kinase alpha-6 (Homo sapiens) (UniProt Q9UK32); settings: at 1 µM;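 also: each value is a mean inhibition of RSK4 from a GSK PKIS panel screen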
# [2] = target: T1, Serine/threonine-protein kinase Sgk1 (Homo sapiens) (UniProt O00141); settings: at 0.1 µM
# T1 sequence (whole entry): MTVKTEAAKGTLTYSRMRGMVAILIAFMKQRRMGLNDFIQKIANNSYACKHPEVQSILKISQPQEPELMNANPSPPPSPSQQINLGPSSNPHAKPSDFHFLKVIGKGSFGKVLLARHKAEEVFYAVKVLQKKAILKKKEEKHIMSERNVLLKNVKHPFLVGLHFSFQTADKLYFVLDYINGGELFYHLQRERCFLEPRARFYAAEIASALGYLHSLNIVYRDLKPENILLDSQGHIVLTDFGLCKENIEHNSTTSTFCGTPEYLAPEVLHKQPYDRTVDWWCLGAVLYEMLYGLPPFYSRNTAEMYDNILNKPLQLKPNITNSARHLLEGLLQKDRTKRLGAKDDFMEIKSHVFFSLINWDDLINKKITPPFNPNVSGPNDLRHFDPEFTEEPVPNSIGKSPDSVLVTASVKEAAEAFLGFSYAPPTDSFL
# [3] = target: T1, Serine/threonine-protein kinase Sgk1 (Homo sapiens); settings: at 1 µM
# [4] = target: T2, Serine/threonine-protein kinase Sgk2 (Homo sapiens) (UniProt Q9HBY8); settings: at 0.1 µM
# T2 sequence (whole entry): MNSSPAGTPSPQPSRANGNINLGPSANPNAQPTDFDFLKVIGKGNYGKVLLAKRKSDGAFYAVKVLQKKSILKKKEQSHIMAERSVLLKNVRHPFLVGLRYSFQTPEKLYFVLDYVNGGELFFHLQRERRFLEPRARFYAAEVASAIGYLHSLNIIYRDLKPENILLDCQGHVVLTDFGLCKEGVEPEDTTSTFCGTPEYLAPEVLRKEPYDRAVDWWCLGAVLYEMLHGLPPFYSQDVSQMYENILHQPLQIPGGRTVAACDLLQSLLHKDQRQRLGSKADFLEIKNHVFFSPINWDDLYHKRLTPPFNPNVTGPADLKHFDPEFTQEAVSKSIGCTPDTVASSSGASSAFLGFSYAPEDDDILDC
# [5] = target: T2, Serine/threonine-protein kinase Sgk2 (Homo sapiens); settings: at 1 µM
# [6] = target: T3, Serine/threonine-protein kinase Sgk3 (Homo sapiens) (UniProt Q96BR1); settings: at 0.1 µM
# T3 sequence (whole entry): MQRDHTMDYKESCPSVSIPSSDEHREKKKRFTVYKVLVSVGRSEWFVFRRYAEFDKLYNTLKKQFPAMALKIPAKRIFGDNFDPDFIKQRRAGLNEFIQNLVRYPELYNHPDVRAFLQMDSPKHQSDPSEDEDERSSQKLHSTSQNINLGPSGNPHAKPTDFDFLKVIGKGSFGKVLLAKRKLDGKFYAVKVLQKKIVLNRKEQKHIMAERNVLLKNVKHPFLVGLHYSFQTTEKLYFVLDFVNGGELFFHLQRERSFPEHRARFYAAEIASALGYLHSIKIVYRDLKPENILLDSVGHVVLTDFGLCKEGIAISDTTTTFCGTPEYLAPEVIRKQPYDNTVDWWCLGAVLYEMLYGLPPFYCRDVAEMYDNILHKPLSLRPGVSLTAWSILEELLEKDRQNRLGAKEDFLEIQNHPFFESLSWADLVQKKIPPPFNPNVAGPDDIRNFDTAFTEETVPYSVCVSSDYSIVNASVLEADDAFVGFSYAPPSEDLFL
# [7] = target: T3, Serine/threonine-protein kinase Sgk3 (Homo sapiens); settings: at 1 µM
# [8] = target: 5'-AMP-activated protein kinase catalytic subunit alpha-1 (Homo sapiens) (UniProt Q13131); settings: at 0.1 µM
# [9] = target: 5'-AMP-activated protein kinase catalytic subunit alpha-1 (Homo sapiens) (UniProt Q13131); settings: at 1 µM
# [10] = target: 5'-AMP-activated protein kinase catalytic subunit alpha-2 (Homo sapiens) (UniProt P54646); settings: at 0.1 µM
# [11] = target: 5'-AMP-activated protein kinase catalytic subunit alpha-2 (Homo sapiens) (UniProt P54646); settings: at 1 µM
# [12] = target: T4, NUAK family SNF1-like kinase 1 (Homo sapiens) (UniProt O60285); settings: at 0.1 µM
# T4 sequence (whole entry): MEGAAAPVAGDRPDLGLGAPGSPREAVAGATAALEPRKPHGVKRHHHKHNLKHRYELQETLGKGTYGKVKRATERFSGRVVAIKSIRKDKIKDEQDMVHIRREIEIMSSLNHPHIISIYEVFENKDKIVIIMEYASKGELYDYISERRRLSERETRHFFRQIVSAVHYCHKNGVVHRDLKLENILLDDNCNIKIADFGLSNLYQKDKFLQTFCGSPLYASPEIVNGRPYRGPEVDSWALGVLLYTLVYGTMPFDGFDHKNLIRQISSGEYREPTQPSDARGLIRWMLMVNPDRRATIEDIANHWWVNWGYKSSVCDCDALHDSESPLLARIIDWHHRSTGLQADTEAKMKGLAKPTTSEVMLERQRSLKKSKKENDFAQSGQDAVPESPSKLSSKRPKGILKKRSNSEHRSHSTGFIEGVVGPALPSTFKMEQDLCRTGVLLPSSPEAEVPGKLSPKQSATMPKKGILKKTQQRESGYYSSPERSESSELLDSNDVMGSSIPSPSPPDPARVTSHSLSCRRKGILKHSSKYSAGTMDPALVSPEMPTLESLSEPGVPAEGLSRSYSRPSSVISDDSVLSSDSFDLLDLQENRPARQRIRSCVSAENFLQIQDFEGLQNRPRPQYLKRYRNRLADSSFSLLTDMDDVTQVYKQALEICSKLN
# [13] = target: T4, NUAK family SNF1-like kinase 1 (Homo sapiens); settings: at 1 µM
# [14] = target: T5, Serine/threonine-protein kinase BRSK1 (Homo sapiens) (UniProt Q8TDC3); settings: at 0.1 µM
# T5 sequence (whole entry): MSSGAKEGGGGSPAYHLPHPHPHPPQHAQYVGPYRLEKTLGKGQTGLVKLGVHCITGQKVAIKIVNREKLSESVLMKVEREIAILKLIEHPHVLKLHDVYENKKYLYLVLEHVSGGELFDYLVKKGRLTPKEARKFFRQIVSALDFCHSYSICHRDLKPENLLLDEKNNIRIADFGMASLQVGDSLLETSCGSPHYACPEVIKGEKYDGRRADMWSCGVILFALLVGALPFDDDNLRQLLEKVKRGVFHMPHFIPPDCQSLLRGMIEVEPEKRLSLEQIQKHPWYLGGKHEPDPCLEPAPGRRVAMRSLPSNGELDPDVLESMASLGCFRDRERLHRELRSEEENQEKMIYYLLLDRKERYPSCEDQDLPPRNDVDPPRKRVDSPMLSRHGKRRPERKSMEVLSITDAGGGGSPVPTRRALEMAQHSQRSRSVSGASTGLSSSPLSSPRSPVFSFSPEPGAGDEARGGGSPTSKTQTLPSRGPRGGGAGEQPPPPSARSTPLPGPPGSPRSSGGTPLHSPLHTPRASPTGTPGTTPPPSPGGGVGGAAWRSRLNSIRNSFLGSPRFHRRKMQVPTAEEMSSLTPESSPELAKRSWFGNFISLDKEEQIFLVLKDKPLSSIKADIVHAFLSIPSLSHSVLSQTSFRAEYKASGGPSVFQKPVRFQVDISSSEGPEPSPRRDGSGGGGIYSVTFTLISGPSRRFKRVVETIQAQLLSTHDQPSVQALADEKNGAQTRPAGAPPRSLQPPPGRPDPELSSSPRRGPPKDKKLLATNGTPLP
# [15] = target: T5, Serine/threonine-protein kinase BRSK1 (Homo sapiens); settings: at 1 µM
# [16] = target: T6, Serine/threonine-protein kinase BRSK2 (Homo sapiens) (UniProt Q8IWQ3); settings: at 0.1 µM
# T6 sequence (whole entry): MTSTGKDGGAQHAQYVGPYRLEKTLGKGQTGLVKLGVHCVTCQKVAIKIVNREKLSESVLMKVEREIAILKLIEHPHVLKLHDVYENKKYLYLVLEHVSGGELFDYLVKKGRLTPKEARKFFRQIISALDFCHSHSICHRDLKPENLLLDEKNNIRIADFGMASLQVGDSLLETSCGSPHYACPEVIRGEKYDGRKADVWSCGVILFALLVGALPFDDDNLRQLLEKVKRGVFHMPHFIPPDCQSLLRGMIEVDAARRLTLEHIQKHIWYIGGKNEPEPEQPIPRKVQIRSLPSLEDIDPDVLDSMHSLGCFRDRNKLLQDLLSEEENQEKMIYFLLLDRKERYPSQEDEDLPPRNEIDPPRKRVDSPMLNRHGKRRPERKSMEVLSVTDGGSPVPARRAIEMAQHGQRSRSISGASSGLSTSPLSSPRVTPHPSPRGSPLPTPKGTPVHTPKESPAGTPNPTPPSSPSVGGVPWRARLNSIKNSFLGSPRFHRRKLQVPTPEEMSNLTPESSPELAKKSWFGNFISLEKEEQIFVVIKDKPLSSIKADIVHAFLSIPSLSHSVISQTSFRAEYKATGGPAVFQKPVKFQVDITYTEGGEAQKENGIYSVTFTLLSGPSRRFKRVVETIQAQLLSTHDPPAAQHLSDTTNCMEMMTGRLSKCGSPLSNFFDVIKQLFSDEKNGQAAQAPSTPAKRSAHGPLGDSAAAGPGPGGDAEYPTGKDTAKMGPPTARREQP
# [17] = target: T6, Serine/threonine-protein kinase BRSK2 (Homo sapiens); settings: at 1 µM
# [18] = target: Calcium/calmodulin-dependent protein kinase type 1D (Homo sapiens) (UniProt Q8IU85); settings: at 0.1 µM
# [19] = target: Calcium/calmodulin-dependent protein kinase type 1D (Homo sapiens) (UniProt Q8IU85); settings: at 1 µM
# [20] = target: Calcium/calmodulin-dependent protein kinase type II subunit alpha (Homo sapiens) (UniProt Q9UQM7); settings: at 0.1 µM;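 also: reported values are averages (mean inhibition of CAMK2A)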
# Calcium/calmodulin-dependent protein kinase type II subunit alpha (Homo sapiens), sequence (Q9UQM7 whole entry): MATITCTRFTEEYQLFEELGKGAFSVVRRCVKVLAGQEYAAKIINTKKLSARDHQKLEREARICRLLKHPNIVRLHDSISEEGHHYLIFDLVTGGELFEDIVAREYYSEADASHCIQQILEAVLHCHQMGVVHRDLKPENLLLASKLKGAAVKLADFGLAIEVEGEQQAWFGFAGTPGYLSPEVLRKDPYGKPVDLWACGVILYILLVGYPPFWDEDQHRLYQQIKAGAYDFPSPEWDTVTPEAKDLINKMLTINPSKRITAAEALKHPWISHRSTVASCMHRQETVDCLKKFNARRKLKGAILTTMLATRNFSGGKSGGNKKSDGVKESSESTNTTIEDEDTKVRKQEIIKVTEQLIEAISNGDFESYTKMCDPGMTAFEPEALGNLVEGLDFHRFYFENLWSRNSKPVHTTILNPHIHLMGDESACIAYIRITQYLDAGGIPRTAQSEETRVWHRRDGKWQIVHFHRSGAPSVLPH
# 5'-AMP-activated protein kinase catalytic subunit alpha-2 (Homo sapiens), sequence (P54646 whole entry, looked up): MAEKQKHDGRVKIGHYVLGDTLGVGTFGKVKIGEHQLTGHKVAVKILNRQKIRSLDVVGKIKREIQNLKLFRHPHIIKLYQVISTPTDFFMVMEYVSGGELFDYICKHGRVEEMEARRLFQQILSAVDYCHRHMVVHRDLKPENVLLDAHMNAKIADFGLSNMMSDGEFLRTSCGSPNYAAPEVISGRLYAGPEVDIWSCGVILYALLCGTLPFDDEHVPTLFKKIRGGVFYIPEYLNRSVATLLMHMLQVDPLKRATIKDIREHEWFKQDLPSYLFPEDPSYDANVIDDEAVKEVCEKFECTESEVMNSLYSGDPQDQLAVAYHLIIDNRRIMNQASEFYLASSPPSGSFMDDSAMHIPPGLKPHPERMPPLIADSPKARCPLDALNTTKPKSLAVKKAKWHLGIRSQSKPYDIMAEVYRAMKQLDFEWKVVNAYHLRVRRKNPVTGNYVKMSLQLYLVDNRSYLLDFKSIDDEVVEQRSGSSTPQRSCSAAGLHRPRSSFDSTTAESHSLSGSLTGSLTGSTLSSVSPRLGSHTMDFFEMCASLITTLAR
# 5'-AMP-activated protein kinase catalytic subunit alpha-1 (Homo sapiens), sequence (Q13131 whole entry, looked up): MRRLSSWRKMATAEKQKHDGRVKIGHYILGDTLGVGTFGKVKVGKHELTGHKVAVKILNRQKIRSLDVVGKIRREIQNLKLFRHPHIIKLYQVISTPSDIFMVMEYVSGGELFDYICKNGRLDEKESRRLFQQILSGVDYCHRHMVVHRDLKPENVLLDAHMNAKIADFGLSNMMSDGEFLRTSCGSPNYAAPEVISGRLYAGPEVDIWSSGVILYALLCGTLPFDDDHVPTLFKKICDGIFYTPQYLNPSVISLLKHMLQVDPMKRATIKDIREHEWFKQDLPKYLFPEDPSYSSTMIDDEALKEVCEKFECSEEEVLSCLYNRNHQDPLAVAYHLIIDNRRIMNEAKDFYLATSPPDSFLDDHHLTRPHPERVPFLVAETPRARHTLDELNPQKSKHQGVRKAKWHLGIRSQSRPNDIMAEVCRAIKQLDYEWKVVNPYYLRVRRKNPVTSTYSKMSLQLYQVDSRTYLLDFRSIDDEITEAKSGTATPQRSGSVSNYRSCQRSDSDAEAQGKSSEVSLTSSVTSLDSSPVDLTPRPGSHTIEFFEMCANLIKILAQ
# Ribosomal protein S6 kinase alpha-6 (Homo sapiens), sequence (Q9UK32 whole entry): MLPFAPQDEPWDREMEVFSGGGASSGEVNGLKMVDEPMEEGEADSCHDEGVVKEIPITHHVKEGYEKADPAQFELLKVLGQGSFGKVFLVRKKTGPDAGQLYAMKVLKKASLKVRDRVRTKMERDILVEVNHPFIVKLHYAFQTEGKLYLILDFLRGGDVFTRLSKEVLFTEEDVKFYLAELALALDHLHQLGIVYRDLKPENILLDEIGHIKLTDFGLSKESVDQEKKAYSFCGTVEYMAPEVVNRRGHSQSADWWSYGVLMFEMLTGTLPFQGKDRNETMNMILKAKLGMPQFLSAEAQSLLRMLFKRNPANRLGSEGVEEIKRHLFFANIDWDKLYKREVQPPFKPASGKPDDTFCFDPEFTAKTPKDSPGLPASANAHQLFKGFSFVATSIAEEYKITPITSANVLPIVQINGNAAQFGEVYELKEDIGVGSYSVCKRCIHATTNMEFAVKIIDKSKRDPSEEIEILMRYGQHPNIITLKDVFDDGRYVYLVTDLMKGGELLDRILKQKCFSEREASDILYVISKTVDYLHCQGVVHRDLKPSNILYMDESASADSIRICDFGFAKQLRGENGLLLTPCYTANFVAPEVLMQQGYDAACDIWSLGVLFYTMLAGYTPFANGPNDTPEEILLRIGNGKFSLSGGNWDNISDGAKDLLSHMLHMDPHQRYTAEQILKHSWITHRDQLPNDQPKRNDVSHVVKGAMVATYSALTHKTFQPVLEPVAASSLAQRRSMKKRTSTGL
# Calcium/calmodulin-dependent protein kinase type 1D (Homo sapiens), sequence (Q8IU85 whole entry, looked up): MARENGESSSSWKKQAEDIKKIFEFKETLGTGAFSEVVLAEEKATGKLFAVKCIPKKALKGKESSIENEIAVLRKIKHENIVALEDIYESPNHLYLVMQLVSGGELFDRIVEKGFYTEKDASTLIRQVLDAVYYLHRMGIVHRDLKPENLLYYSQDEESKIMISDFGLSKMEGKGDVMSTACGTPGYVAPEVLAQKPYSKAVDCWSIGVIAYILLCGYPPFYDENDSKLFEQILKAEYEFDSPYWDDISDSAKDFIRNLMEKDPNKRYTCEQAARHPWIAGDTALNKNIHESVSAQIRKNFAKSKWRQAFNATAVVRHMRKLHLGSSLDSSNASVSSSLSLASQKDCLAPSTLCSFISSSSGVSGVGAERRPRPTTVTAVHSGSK
Compound,inhibition [1],inhibition [2],inhibition [3],inhibition [4],inhibition [5],inhibition [6],inhibition [7],inhibition [8],inhibition [9],inhibition [10],inhibition [11],inhibition [12],inhibition [13],inhibition [14],inhibition [15],inhibition [16],inhibition [17],inhibition [18],inhibition [19],inhibition [20]
CN(C)CCCn1c(-c2nonc2N)nc2cnccc21,4.47%,2.27%,4.15%,2.98%,2.34%,2.21%,3.38%,2.93%,2.04%,3.05%,5.42%,3.04%,-0.59%,1.23%,0.57%,0.27%,1.19%,0.27%,-0.73%,2.81%
Cc1cc(Cl)cc2c1NC(=O)C2=NNc1ccc(S(N)(=O)=O)cc1,1.2%,2.17%,3.67%,1.33%,7.78%,2.89%,5.67%,1.67%,4.05%,-0.13%,1.04%,0.35%,8.3%,-1.42%,3.61%,1.16%,3.77%,0.2%,-0.6%,4.14%
CN(c1ccc(NC(=O)Nc2ccc(OC(F)(F)F)cc2)cc1)c1ccnc(Nc2cccc(S(N)(=O)=O)c2)n1,-0.89%,2.63%,1.43%,3.27%,4.82%,7.71%,2.44%,0.3%,1.3%,-1.16%,2.41%,-0.52%,10.1%,1.53%,5.53%,1.94%,1.96%,-0.31%,0.2%,3.05%
CC(C)c1ccc(Nc2nccc(-c3cnn4ncccc34)n2)cc1,1.84%,1.8%,3.19%,0.34%,3.21%,2.01%,0.79%,1.84%,3.55%,2.35%,4.11%,12.6%,48.9%,-0.04%,3.13%,1.33%,4.11%,-0.71%,2.35%,1.42%
Cc1ccc2c(c1)/C(=N/Nc1ccc(S(N)(=O)=O)cc1)C(=O)N2,2.46%,0.97%,1.07%,1.13%,0.76%,-0.94%,-1.14%,1.77%,6.53%,0.59%,12.3%,21.7%,62.2%,2.87%,9.92%,3.09%,12.8%,2.35%,2.43%,2.02%
